This note sets out measurements from PubChem BioAssay (NCI).

About 83,000 compounds went through this panel and 20% of them were active in at least one assay; those are over-represented in the sample as a whole.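 The test compound was applied at a single concentration to cells in 96-well plates for 48 hours, and percent growth was recorded.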 A number with no mark means an inactive call. Calls of active or inactive are those of the source. Rule for the calls: active = growth percent below 10; inactive = the rest.

The assay concerns HCT-116 colon. Description: NCI-60 one-dose screen, 48 h (100 = growth as untreated, 0 = no growth, -100 = all killed). As to conditions: 10 µM unless noted.
With `COc1ccc(-c2cc3c(C)nc(N)nc3n(C3CCC(OCCO)CC3)c2=O)cn1` (configuration not stated), the growth was 7.89% (active).

Regarding `Cc1c(Cn2c(C)nc3c(C(=O)O)cc(N4CCOCC4)cc32)cccc1C(F)(F)F`, the growth was 92.1%. For `Cc1nc2ccc(-n3ncc(C(=O)c4cc5ccccc5[nH]4)c3N)cc2[nH]1` the value was 27.1%; for `Cc1cn(-c2cc(NC(=O)c3ccc(C)c(Nc4nccc(-c5cnccn5)n4)c3)cc(C(F)(F)F)c2)cn1`, 42.6%.

Take `C=CC(=O)N1CCC[C@H](n2c(=O)n(-c3ccc(Oc4ccccc4)cc3)c3c(N)ncnc32)C1`: the growth is 74%.

For the compound `CC(C)OP(=O)(CCC(=O)c1c[nH]c2ccccc12)OC(C)C`, the growth is 113%. Turning to `O=C1/C(=C\c2cccc(OCCCCCOc3ccc(Cl)cc3)c2)N=C2SCCCN12`, the growth was 52.7%. With `COC(=O)CCCNc1c(-c2c(O)c(O)cc3c(O)c(-c4c(C)cc5c(-c6nc7ccccn7c6NCCCC(=O)OC)c(O)c(O)cc5c4O)c(C)cc23)nc2ccccn12` the figure was 7.23% (active); with `Cc1nn(-c2nc3ccccc3[nH]2)c2c1C(c1ccc(OCc3ccc(F)cc3)cc1)CC(=O)N2` (configuration not stated), 73.4%. In the case of `CCCC(=O)OCC1OC(n2cnc3c(=S)nc(N)[nH]c32)C(OC(=O)CCC)C1OC(=O)CCC` (configuration not stated), the growth was 24.7%.

With `CNC(=O)c1cccc2cc(Oc3ccnc4cc(OCC5(N)CC5)c(OC)cc34)ccc12`, the growth is 33.2%.

With `O=C(Nc1ccc(Nc2ncnc3sc4c(c23)CCOC4)cc1)Nc1ccc(Cl)c(C(F)(F)F)c1`, the growth was 77.5%.
